Data as given in PMC7862700, “An all-to-all approach to the identification of sequence-specific readers for epigenetic DNA modifications on cytosine”.

Key:
Experiment in all cases: DAPPL (digital affinity profiling via proximity ligation, sequencing); 10 mM Tris-HCl pH 7.5, 50 mM NaCl, 1 mM DTT, 4% glycerol, room temperature, 30 min; GST-TFs on glutathione beads, 16-mer random dsDNA library, 0.1% formaldehyde crosslink after washing; high values mean tight binding
[1] = molecular target: T1, FLI1 (Homo sapiens, UniProt Q01543 1-452); conditions: protein: recombinant; tags: N-terminal GST; dsDNA, one strand shown
T1 sequence: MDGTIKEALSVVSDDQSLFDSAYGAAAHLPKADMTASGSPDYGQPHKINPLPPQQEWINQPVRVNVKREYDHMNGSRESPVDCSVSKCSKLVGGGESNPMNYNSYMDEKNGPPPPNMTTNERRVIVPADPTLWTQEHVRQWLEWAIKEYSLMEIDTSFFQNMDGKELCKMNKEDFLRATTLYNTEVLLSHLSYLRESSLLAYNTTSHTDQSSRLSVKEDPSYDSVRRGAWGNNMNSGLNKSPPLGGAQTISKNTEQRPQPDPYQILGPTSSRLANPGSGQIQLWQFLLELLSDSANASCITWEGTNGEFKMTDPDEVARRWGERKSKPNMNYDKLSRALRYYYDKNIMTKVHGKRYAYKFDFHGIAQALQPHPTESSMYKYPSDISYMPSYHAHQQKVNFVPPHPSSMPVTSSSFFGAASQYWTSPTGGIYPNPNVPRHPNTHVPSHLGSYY
Procedure, shortened: (§1)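 A tag-only sample was pooled with DNA-barcoded human transcription factors that had been expressed in yeast as GST fusions and captured on glutathione beads. The pools were incubated for 30 min at room temperature with 200 nmole of a random double-stranded 16-mer DNA library in Tris/NaCl/DTT/glycerol buffer, then washed, crosslinked with 0.1% formaldehyde, proximity-ligated (BsaI/T4 ligase, 1 h, 37 °C), PCR-amplified and sequenced on an Illumina NextSeq500. Binding signal is each hexamer's read frequency for a factor divided by its frequency for the tag-only sample.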

[2] = molecular target: T2, ELK1 (Homo sapiens, UniProt P19419 1-428); conditions: protein: recombinant; tags: N-terminal GST; dsDNA, one strand shown
T2 sequence: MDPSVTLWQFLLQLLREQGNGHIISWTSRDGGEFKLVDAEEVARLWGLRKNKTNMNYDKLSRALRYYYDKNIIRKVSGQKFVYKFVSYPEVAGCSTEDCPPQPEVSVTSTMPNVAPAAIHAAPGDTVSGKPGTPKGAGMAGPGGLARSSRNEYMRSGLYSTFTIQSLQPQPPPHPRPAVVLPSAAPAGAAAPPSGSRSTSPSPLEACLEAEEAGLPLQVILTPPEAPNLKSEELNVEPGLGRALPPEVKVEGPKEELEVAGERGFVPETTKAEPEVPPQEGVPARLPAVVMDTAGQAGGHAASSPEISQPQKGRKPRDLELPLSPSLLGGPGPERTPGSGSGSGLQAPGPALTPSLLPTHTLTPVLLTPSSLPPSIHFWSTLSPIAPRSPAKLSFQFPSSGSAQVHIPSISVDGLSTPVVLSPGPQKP
Procedure, shortened: as §1

[3] = molecular target: T3, GABPA (Homo sapiens, UniProt Q06546 1-454); conditions: protein: recombinant; tags: N-terminal GST; dsDNA, one strand shown
T3 sequence: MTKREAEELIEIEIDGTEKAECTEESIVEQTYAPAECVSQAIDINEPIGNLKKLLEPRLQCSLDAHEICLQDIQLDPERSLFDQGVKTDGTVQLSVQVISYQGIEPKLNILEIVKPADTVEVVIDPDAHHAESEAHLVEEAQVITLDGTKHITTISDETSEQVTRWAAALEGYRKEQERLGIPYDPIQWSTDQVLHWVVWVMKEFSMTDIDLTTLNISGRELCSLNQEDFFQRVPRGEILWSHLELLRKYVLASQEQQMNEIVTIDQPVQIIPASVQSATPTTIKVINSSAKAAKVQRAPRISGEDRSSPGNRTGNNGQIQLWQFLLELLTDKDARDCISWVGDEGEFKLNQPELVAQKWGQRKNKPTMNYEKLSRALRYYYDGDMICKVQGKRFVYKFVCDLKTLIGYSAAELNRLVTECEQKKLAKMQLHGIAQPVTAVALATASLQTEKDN
Procedure, shortened: as §1

[4] = molecular target: T4, ERG (Homo sapiens, UniProt P11308 1-479); conditions: protein: recombinant; tags: N-terminal GST; dsDNA, one strand shown
T4 sequence: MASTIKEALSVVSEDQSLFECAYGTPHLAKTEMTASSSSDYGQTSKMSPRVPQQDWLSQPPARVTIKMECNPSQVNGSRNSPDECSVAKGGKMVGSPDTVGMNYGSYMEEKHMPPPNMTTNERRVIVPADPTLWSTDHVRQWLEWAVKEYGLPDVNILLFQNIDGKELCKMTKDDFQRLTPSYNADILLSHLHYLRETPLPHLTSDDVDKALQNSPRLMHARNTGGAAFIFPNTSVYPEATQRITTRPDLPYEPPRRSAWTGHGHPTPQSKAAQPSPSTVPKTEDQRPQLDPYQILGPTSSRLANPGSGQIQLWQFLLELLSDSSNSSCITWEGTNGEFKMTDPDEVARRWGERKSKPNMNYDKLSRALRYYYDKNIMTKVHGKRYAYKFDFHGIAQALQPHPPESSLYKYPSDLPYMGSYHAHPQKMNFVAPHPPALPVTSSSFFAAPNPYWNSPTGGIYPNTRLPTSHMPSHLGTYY
Procedure, shortened: as §1

[5] = molecular target: ELF1 (Homo sapiens, UniProt P32519 1-619); conditions: protein: recombinant; tags: N-terminal GST; dsDNA, one strand shown
ELF1, sequence (P32519 whole entry): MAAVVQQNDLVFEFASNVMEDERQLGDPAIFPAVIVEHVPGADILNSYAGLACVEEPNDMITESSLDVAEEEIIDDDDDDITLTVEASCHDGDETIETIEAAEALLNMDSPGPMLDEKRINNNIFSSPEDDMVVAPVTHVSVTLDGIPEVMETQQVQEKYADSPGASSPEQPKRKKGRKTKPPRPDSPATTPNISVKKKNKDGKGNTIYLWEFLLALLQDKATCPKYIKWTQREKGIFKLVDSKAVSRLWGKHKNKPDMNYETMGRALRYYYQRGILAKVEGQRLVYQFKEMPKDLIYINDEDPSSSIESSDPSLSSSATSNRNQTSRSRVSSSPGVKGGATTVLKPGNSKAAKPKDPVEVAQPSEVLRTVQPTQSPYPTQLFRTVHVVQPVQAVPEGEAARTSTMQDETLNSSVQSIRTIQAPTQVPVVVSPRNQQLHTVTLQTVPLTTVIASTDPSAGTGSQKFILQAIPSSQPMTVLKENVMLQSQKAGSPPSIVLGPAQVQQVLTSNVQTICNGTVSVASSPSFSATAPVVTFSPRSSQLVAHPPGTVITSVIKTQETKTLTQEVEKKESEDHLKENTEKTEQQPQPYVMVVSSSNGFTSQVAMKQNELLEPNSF
Procedure, shortened: as §1

[6] = molecular target: T5, EHF (Homo sapiens, UniProt Q9NZC4 1-300); conditions: protein: recombinant; tags: N-terminal GST; dsDNA, one strand shown
T5 sequence: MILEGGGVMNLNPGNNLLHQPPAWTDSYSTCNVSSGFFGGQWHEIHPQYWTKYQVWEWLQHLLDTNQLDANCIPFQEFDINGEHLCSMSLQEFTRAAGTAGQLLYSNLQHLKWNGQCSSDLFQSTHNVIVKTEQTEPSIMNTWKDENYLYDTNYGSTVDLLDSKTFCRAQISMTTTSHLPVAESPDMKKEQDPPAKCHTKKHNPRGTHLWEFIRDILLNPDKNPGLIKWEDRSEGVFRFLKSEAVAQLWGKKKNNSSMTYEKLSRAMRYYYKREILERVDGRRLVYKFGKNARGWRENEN
Procedure, shortened: as §1

[7] = molecular target: SPI1 (Homo sapiens, UniProt P17947 1-270); conditions: protein: recombinant; tags: N-terminal GST; dsDNA, one strand shown
Procedure, shortened: as §1

[8] = molecular target: SPIB (Homo sapiens, UniProt Q01892 1-262); conditions: protein: recombinant; tags: N-terminal GST; dsDNA, one strand shown
SPIB, sequence (Q01892 whole entry): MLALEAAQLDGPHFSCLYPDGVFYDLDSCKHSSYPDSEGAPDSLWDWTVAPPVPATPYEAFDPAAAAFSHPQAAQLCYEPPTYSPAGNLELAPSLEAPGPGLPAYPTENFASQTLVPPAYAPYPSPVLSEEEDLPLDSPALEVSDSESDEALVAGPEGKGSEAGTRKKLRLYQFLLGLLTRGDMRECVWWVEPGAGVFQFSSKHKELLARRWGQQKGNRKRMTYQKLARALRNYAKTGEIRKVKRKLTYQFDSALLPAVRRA
Procedure, shortened: as §1

[9] = molecular target: T6, ELK3 (Homo sapiens, UniProt P41970 1-407); conditions: protein: recombinant; tags: N-terminal GST; dsDNA, one strand shown
T6 sequence: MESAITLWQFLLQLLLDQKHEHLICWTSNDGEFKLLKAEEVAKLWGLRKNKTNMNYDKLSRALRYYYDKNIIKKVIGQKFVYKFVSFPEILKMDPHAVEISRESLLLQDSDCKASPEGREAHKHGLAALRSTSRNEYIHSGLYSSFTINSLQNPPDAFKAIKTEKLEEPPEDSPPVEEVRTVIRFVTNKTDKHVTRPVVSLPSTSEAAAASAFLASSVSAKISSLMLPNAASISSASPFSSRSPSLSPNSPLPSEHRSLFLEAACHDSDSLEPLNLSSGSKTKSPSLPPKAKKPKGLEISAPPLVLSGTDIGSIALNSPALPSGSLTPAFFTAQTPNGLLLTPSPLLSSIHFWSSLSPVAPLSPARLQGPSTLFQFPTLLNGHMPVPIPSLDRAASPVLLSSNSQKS
Procedure, shortened: as §1

[10] = molecular target: T7, FEV (Homo sapiens, UniProt Q99581 1-238); conditions: protein: recombinant; tags: N-terminal GST; dsDNA, one strand shown
T7 sequence: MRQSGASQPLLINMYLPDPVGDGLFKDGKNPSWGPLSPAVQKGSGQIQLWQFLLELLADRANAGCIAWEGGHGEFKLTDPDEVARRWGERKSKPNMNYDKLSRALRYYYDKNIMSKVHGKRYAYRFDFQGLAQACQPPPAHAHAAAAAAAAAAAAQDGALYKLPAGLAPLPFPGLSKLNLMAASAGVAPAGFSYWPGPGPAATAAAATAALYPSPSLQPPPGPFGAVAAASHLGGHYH
Procedure, shortened: as §1

[11] = molecular target: ETV5 (Homo sapiens, UniProt P41161 1-510); conditions: protein: recombinant; tags: N-terminal GST; dsDNA, one strand shown
ETV5, sequence (P41161 whole entry): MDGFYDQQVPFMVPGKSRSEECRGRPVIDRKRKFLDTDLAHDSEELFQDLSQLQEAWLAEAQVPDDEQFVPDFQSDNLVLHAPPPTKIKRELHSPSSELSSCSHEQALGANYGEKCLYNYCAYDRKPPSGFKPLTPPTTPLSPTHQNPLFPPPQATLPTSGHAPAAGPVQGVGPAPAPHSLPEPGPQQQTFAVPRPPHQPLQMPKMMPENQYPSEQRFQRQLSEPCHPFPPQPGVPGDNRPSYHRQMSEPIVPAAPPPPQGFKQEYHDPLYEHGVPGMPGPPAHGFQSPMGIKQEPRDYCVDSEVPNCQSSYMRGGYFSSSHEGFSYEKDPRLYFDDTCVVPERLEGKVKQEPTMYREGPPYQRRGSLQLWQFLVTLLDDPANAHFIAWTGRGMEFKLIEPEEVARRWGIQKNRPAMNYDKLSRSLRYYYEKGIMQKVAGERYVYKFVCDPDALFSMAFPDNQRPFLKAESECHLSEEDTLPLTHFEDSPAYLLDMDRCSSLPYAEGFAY
Procedure, shortened: as §1

[12] = molecular target: HSF1 (Homo sapiens, UniProt Q00613 1-529); conditions: protein: recombinant; tags: N-terminal GST; chain copies: 3; dsDNA, one strand shown
HSF1, sequence (Q00613 whole entry): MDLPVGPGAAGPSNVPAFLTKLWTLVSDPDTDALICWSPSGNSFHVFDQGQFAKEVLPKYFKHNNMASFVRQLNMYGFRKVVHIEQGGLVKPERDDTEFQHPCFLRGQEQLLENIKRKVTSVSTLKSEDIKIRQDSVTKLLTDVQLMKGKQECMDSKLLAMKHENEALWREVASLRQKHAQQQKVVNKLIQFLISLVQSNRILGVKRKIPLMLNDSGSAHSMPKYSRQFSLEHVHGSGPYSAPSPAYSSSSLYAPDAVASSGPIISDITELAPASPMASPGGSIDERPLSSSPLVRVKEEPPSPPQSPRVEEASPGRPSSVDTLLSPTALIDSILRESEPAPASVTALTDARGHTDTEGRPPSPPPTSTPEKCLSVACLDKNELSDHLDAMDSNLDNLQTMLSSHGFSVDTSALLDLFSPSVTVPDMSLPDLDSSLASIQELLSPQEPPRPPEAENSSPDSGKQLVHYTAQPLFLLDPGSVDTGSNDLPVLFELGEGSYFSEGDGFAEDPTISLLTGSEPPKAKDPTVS
Procedure, shortened: as §1

[13] = molecular target: T8, SPIC (Homo sapiens, UniProt Q8N5J4 1-248); conditions: protein: recombinant; tags: N-terminal GST; dsDNA, one strand shown
T8 sequence: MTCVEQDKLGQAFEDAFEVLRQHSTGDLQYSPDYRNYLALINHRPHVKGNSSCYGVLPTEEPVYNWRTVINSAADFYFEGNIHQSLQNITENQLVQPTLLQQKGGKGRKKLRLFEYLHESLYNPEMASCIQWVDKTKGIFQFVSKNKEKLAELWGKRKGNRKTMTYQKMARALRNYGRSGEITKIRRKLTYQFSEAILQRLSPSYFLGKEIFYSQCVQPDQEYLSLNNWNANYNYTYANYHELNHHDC
Procedure, shortened: as §1

[14] = molecular target: ELF4 (Homo sapiens, UniProt Q99607 1-663); conditions: protein: recombinant; tags: N-terminal GST; dsDNA, one strand shown
ELF4, sequence (Q99607 whole entry): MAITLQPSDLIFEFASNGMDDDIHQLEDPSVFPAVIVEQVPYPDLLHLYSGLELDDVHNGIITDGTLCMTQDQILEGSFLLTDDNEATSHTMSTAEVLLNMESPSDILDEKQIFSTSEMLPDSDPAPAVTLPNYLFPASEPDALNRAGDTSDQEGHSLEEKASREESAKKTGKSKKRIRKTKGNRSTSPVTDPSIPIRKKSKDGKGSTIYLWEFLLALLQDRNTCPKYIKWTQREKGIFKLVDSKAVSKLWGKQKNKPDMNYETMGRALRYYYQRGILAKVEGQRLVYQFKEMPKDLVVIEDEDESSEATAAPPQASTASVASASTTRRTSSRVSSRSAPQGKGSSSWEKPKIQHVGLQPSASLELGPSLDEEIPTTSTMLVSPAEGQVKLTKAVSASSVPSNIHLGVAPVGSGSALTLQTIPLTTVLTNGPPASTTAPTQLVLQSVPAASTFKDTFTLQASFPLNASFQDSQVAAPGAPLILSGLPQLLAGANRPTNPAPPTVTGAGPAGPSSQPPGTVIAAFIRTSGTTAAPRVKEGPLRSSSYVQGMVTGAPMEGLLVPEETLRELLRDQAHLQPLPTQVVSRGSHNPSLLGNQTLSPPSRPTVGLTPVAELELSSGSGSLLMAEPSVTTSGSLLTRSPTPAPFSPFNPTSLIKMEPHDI
Procedure, shortened: as §1

[15] = molecular target: T9, ELK4 (Homo sapiens, UniProt P28324-2 1-405); conditions: protein: recombinant; tags: N-terminal GST; dsDNA, one strand shown
T9 sequence: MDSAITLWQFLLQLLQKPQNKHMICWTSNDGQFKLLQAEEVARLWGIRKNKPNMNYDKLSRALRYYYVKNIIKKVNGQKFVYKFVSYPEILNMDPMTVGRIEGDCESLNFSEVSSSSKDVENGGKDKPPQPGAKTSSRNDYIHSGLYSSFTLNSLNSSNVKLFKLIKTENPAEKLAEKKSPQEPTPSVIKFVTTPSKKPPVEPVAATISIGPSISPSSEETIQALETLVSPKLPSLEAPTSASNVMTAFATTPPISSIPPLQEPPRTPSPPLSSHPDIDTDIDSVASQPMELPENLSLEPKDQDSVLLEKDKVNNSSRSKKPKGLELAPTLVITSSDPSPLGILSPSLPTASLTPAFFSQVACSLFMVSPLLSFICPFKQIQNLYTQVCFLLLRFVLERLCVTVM
Procedure, shortened: as §1

[16] = molecular target: T10, ETV2 (Homo sapiens, UniProt O00321 1-342); conditions: protein: recombinant; tags: N-terminal GST; dsDNA, one strand shown
T10 sequence: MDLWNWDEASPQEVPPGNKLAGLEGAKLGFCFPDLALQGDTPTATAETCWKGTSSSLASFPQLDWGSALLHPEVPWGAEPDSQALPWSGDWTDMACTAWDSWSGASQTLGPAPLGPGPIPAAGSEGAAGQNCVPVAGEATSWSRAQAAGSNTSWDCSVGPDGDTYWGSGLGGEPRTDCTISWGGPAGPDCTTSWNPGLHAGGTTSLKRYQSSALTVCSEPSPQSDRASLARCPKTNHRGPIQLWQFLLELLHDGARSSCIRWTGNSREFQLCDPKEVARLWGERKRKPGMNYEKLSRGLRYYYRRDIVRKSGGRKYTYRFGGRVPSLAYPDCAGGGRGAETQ
Procedure, shortened: as §1

[17] = molecular target: T11, ELF3 (Homo sapiens, UniProt P78545 1-371); conditions: protein: recombinant; tags: N-terminal GST; dsDNA, one strand shown
T11 sequence: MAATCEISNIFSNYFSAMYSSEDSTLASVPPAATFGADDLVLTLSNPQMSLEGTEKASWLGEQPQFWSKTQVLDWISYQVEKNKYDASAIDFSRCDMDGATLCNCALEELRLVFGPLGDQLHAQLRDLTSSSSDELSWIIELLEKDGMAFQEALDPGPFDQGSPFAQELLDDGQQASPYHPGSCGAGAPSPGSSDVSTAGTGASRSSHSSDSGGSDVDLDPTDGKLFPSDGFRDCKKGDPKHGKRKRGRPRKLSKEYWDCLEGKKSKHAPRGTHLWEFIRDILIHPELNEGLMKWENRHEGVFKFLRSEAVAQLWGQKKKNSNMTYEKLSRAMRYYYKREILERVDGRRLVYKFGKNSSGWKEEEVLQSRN
Procedure, shortened: as §1

[18] = molecular target: CRX (Homo sapiens, UniProt O43186 1-299); conditions: protein: recombinant; tags: N-terminal GST; dsDNA, one strand shown
CRX, sequence (O43186 whole entry): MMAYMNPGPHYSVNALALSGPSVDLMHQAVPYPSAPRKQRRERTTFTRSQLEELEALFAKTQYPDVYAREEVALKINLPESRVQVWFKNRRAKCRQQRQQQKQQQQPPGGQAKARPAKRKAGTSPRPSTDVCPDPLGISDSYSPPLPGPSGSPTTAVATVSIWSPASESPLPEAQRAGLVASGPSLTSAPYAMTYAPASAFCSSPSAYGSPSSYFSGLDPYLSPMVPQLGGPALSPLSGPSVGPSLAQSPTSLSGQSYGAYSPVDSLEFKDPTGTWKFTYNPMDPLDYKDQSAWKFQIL
Procedure, shortened: as §1

[19] = molecular target: ETV1 (Homo sapiens, UniProt P50549 1-477); conditions: protein: recombinant; tags: N-terminal GST; dsDNA, one strand shown
ETV1, sequence (P50549 whole entry): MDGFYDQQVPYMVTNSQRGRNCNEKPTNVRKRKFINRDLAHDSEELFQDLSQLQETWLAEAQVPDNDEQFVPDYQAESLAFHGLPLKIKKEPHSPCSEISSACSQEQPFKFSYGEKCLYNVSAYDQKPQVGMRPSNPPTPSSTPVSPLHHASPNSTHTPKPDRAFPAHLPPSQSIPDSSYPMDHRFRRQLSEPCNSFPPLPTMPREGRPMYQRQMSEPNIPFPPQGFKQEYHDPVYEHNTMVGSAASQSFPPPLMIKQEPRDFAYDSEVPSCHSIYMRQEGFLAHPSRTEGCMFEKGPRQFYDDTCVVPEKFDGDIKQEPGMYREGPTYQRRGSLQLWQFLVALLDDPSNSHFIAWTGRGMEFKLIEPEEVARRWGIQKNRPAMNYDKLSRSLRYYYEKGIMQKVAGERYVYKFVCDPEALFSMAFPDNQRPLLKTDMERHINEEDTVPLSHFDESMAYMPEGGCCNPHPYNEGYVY
Procedure, shortened: as §1

Sequence: GATTTT
- binding signal [1]: 1.16 fold enrichment (6-mer frequency, TF over GST control)
- binding signal [2]: 1.15 fold enrichment (6-mer frequency, TF over GST control)
- binding signal [3]: 1.21 fold enrichment (6-mer frequency, TF over GST control)
- binding signal [4]: 1.12 fold enrichment (6-mer frequency, TF over GST control)
- binding signal [5]: 1.12 fold enrichment (6-mer frequency, TF over GST control)
- binding signal [6]: 1.18 fold enrichment (6-mer frequency, TF over GST control)
- binding signal [7]: 1.12 fold enrichment (6-mer frequency, TF over GST control)
- binding signal [8]: 1.12 fold enrichment (6-mer frequency, TF over GST control)
- binding signal [9]: 1.07 fold enrichment (6-mer frequency, TF over GST control)
- binding signal [10]: 1.09 fold enrichment (6-mer frequency, TF over GST control)
- binding signal [11]: 1.1 fold enrichment (6-mer frequency, TF over GST control)
- binding signal [12]: 1.45 fold enrichment (6-mer frequency, TF over GST control)
- binding signal [13]: 1.14 fold enrichment (6-mer frequency, TF over GST control)
- binding signal [14]: 1.15 fold enrichment (6-mer frequency, TF over GST control)
- binding signal [15]: 1.24 fold enrichment (6-mer frequency, TF over GST control)
- binding signal [16]: 1.12 fold enrichment (6-mer frequency, TF over GST control)
- binding signal [17]: 1.14 fold enrichment (6-mer frequency, TF over GST control)
- binding signal [18]: 1.72 fold enrichment (6-mer frequency, TF over GST control)
- binding signal [19]: 1.17 fold enrichment (6-mer frequency, TF over GST control)
